The supplement of paper PMC10338343
± gives the standard deviation.

test system: MILI (PIWIL2) piRISC loaded with piRNA #1 (26 nt); assay: pre-steady-state target cleavage rate (min^-1); guide: piRNA #1 5'p-UGAGGUAGUAGGUUGUAUAGUAUCCA; MIWI and MILI are mouse PIWI proteins and EfPiwi is from a freshwater sponge; tags in brackets are library labels; higher = faster piRNA-guided slicing of the target; conditions: auxiliary factor: 500 nM mouse GTSF1
How it was run: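 Cleave-'n-Seq measured uncleaved targets by sequencing after a transcribed, DNA-blocked target RNA library […] was mixed with 1 nM active affinity-purified piRISC holding one synthetic guide, with or without 500 nM GTSF1 partner protein, at 33 °C in HEPES–potassium acetate buffer for 0–8 or 0–960 min. Counts were normalised to depth and to weakly complementary targets, three trials were pooled, and k3 was capped at 0.0001 min^-1. A burst-and-steady-state fit gave the pre-steady-state cleavage rate.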
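Further: 1 nM active piRISC with 0.1 nM target library at 33 °C single turnover.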

Sequence	pre-steady-state target cleavage rate
GGAGACCUAUGAUAACAACCUACUUGGUCA	< 0.0001
GGAGACCAUACUAUAGAACCUACUUCCUCA	0.0428 ± 0.013
GGAGACCAUACUAUACAACGAUGAUGGAGA [g12:g23:cont:t1A]	< 0.0001
GGAGACCUAUGUUUACAAGCUACUACCUCA	0.0793 ± 0.017
GGAGACGAUAUCUAUACAACCUACUACCUCA	0.0966 ± 0.013
GGAGACGAUACUAUACAACCUACAUGCUCA	0.0563 ± 0.016
GGAGUGGAUUCUAAACAACCUACUACCUCA	0.143 ± 0.0089
GGAGACCUUACUAUACAACCAUCUACCUCA	0.00422 ± 0.0032
GGAGACCUAUGAUAUCAACGUACUAGCUCA	< 0.0001
GGAGACCUUACUAAACAACCUACUACGUCA	0.0571 ± 0.01
GGAGACCAUACUUUAGAACCUACUACCUCA	0.134 ± 0.013
GGAGACCUAUGUAUUCAACCUUCUACCUCA	0.00294 ± 0.0026
GGAGACCUAUGUAUACAACCUACCACCUCA	0.0347 ± 0.0083
GGAGACCUAUGAAUACAACCUACUACCUAA	0.00505 ± 0.0032
GGAGACCUAUGUAUACAAGGUACUACCUCA	0.0261 ± 0.0047
GGAGACCUAUGUAUACAUCGUACUACCUCA	0.00791 ± 0.003
